In PubChem BioAssay (Tox21):
Inconclusive results are not listed. Activity calls are given as the source filed them. Unless noted, calls follow the shape of the full dose curve. Positions of bridges follow the written chain, without caps; N, C: chain ends. Non-standard residues stand in square brackets, D forms with d. Residues, ends and D or L forms follow the SMILES beside them. hArg = N=C(N)NCCCC[C@H](N)C(=O)O; Mpa = O=C(O)CCS

Assays:
[1] = qHTS assay to identify small molecule antagonists of the vitamin D receptor (VDR) signaling pathway - cell viability counter screen (AID 743225; active = well fitted curve in the direction sought with a large enough effect in the repeat runs; an effect the other way counts as inactive or inconclusive; also: nearly all actives have a fitted effect of over 50% in size)
How it was run: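 Cytotoxicity counter screen read by CellTiter-Glo luminescence (30 min, room temperature) in the same wells as the VDR-bla antagonist readout. HEK 293T VDR-UAS-bla cells had 16 h at 37C with compound and 3 nM (final) 1-alpha,25-dihydroxyvitamin D3, then 2 h with FRET substrate.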

[2] = qHTS assay to identify small molecule agonists of the NFkB signaling pathway (AID 1159509; active = well fitted curve in the direction sought with a large enough effect in the signal ratio in the repeat runs, not every such curve was filed as active; the % refers to the signal ratio; also: series mostly up to about 61 µM)
How it was run: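 Agonist activity was read as beta-lactamase-driven FRET change (460 and 530 nm emission, 405 nm excitation) following 1.5 hr substrate loading at room temperature. Beforehand, ME-180 NFkB-bla reporter cells were treated with compounds for 5 hr at 37 C.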

[3] = qHTS assay to identify small molecule agonists of the NFkB signaling pathway - cell viability counter screen (AID 1159515); also: series mostly up to about 61 µM; nearly all actives have a fitted effect of over 55% in size
How it was run: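 ME-180 NFkB-bla cells, 2,000/well; overnight attach; compound 5 hr, 37 C/5% CO2; LiveBLAzer substrate 1.5 hr RT; then CellTiter-Glo in same wells, 30 min RT, luminescence read.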

[4] = qHTS assay to identify small molecule agonists of the endoplasmic reticulum stress response signaling pathway (AID 1159516; active = well fitted activation curve with a large enough effect in the signal ratio in the repeat runs, not every such curve was filed as active; the % refers to the signal ratio)
How it was run: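 HeLa ESRE-bla reporter line; cpd 5 h, 37 C/5% CO2; LiveBLAzer B/G FRET substrate 2 h RT; ex 405, em 460/530 nm.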

[5] = qHTS assay to identify small molecule agonists of the endoplasmic reticulum stress response signaling pathway - cell viability counter screen (AID 1159517);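 also: HeLa cells carrying an ER stress response element beta-lactamase reporter; series mostly up to about 61 µM; nearly all actives have a fitted effect of over 50% in size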
How it was run: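 In parallel with the ESRE reporter read, cytotoxicity was scored by CellTiter-Glo luminescence (30 min, room temperature) on HeLa ESRE-bla cells dosed for 5 hr.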

[6] = qHTS assay to identify small molecule antagonists of the retinoid-related orphan receptor gamma (ROR-gamma) signaling pathway - cell viability counter screen (AID 1159520; active = well fitted curve in the direction sought with a large enough effect in the repeat runs; an effect the other way counts as inactive or inconclusive; also: nearly all actives have a fitted effect of over 50% in size)
How it was run: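 Tet-on ROR gamma CHO cells were given compounds for 2 hr, then doxycycline hyclate at 1 uM final, and incubated 16 hr at 37 C. Viability was measured as ATP content by CellTiter-Glo luminescence.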

[7] = target: Nuclear receptor ROR-gamma (Homo sapiens) (UniProt P51449); test: qHTS assay to identify small molecule antagonists of the retinoid-related orphan receptor gamma (ROR-gamma) signaling pathway (AID 1159521; active = well fitted curve in the direction sought with a large enough effect in the repeat runs; an effect the other way counts as inactive or inconclusive; also: top concentration of the series differs between compounds; nearly all actives have a fitted effect of over 50% in size)
How it was run: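 Antagonist read-out: drop in luminescence (ONE-Glo) from an RORE-LUC reporter in CHO cells with doxycycline-inducible ROR-gamma; 2 hr compound pretreatment, 1 uM doxycycline, 16 hr incubation at 37 C.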

[8] = qHTS assay to identify small molecule agonists of the AP-1 signaling pathway - cell viability counter screen (AID 1159525); also: nearly all actives have a fitted effect of over 55% in size
How it was run: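 Same-well cytotoxicity counter screen of the Tox21 10K library in ME-180 cells. The readout is ATP-dependent luminescence after 5 h compound treatment. Data are normalised to DMSO and tetra n-octyl ammonium bromide controls.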

[9] = qHTS assay to identify small molecule agonists of the AP-1 signaling pathway (AID 1159526)
[10] = target: Retinoic acid receptor RXR-alpha (Homo sapiens) (UniProt P19793); test: qHTS assay to identify small molecule agonists of the RXR signaling pathway (AID 1159527); also: nearly all actives have a fitted effect of over 35% in size
How it was run: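 Agonist-mode beta-lactamase reporter assay: HEK 293T RXR-alpha-UAS-bla cells treated 16 hr at 37 C with compounds, 9-cis retinoic acid as positive control. LiveBLAzer FRET substrate, 405 nm excitation, 460/530 nm emission.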

Measured: Potency

Retinoic acid receptor RXR-alpha (Homo sapiens), sequence (P19793 whole entry, looked up): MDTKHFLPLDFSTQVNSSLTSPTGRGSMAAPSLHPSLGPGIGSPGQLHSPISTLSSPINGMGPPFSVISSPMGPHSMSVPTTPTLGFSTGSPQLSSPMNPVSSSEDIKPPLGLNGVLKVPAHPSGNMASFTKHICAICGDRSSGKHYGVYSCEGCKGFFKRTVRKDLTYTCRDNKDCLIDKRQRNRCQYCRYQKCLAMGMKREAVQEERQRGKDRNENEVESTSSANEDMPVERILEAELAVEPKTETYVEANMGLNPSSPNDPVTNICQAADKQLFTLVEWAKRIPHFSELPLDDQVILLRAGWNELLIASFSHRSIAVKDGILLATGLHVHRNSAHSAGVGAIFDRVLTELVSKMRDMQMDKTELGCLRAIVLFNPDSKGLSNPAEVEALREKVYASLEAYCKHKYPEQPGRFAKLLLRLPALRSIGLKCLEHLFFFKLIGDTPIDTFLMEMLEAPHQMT

COC(=O)CCCCC(=O)O
inactive: all assays above

C=C(C)c1cccc(C(C)(C)N=C=O)c1
inactive: all assays above

CC(=O)Nc1ccc(OC(=O)c2ccccc2OC(C)=O)cc1
inactive: all assays above

CC(C)Nc1ccccc1
inactive: all assays above

CC(=O)CCc1ccc(OC(C)=O)cc1
inactive: all assays above

CCCSSCCC
inactive: all assays above

CCCCCCCCCCCCCCC(=O)NC(CO)CCCCCCCCCCCCCC (stereo not given)
inactive: all assays above

Cc1ccc(C(C)NC(=O)[C@@H](NC(=O)OC(C)C)C(C)C)cc1 (stereo not given in full)
inactive: all assays above

Cc1ccc2c(c1)C(=O)c1ccccc1C2=O
inactive: all assays above

CC(Oc1cc(Cl)ccc1Cl)C(=O)O (stereo not given)
inactive: all assays above

CNCCS(=O)(=O)O
inactive: all assays above

O=Cc1ccccc1Cl
inactive: all assays above

CCOC(=O)CC1(C)OCC(C)O1 (stereo not given)
inactive: all assays above

NC(=O)[C@@H]1CSSCCC(=O)N[C@@H](CCCCN=C(N)N)C(=O)NCC(=O)N[C@@H](CC(=O)O)C(=O)N[C@@H](Cc2c[nH]c3ccccc23)C(=O)N2CCC[C@H]2C(=O)N1 ([Mpa][hArg]GDWPC-NH2; disulfide 1-7)
inactive: all assays above

C=CC(=O)OCC1CCCO1 (stereo not given)
inactive: all assays above

CC/C(C)=N\O[Si](C)(O/N=C(\C)CC)O/N=C(\C)CC
inactive: all assays above

C[Si]1(C)O[Si](C)(C)O[Si](C)(C)O[Si](C)(C)O[Si](C)(C)O1
inactive: all assays above

O=C(NCN1CCOCC1)c1cnccn1
inactive: all assays above

C=C(C)C1CC=C(C)C(=O)C1 (stereo not given)
inactive: all assays above

Fc1ccccc1
inactive: all assays above

Nc1nnnn1-c1ccccc1
inactive: all assays above

C[C@]12CCC(=O)C=C1CC[C@H]1[C@@H]3CC[C@](O)(C(=O)CO)[C@@]3(C)C[C@H](O)[C@@]12F
inactive: all assays above

O/N=C/C=N/O
inactive: all assays above
